Screening results deposited in PubChem by National Center for Advancing Translational Sciences (NCATS).
This is a sample that favours compounds with a hit; in the whole collection about 21% have one here.
NS1 function inh: inhibitors of influenza NS1 protein function | hit rate 0.4% among 270,000 | AID 2326 | Potency, µM (highest dose often 46.1 µM), inactives show top-dose activity, positive = more growth; calls by dose curve; note: potency is the fitted concentration of half-maximal effect; actives are rising curves; nearly all actives have a fitted effect of over 50% in size
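OD600 was taken as the measure of yeast growth restored by compound in an NS1-expressing S. cerevisiae strain. Cells had been washed out of glucose medium and diluted 1:100 into galactose -URA medium, pH 6.0.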
Pf growth 48h: inhibits P. falciparum growth in the first generation, 48 h. Potency, µM (top dose mostly 28.7 µM), for the others: top-dose activity change, negative = inhibition, hits mostly inhibitors. hit rate 5.9% among 310,000. P. falciparum luciferase growth in erythrocytes, 48 h; note: potency is the fitted concentration of half-maximal effect; % is set by controls: 0 for no effect and ±100 for the full control effect
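A one-generation exposure of luciferase-tagged malaria parasites in RPMI 1640/Albumax erythrocyte culture, 37 C and 5% CO2. Inhibition is inferred from decreased luminescence after adding detection reagent.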
Pf growth 96h: P. falciparum growth inhibition at 96 hours | hit rate 6.9% among 320,000 | Potency, µM (highest dose often 28.7 µM), for the others: at the top dose activity change, negative = inhibition, hits mostly inhibitors | P. falciparum luciferase reporter growth, 96 h; note: potency is the fitted concentration of half-maximal effect; % is set by controls: 0 for no effect and ±100 for the full control effect
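P. falciparum expressing integrated firefly luciferase, in erythrocytes at 2% hematocrit, 0.05% parasitemia, incubated with compounds 96 h at 37 C, 5% CO2. Growth inhibition read as loss of luminescence; two-generation exposure targets delayed-death apicoplast inhibitors.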
CHX counter: affects cycloheximide protein synthesis inhibition readout, counter-screen | cell reporter, cycloheximide protein synthesis inhibition counterscreen | max response, % | hit rate 12% among 300,000 | AID 2314; in the data active = max response mostly above about 13%, no sharp cut-off; inactive = mostly below about 14%; note: read at 38.3 µM for the half of the compounds with a filed dose; 0% is about no effect
Sm TGR block: S. mansoni TGR enzyme inhibition | Potency, µM (top dose mostly 114 µM), for inactives: at the highest dose activity change, negative = inhibition, most hits filed as inhibitors | hit rate 3% among 360,000 | purified TGR, DTNB reduction, TNB absorbance 405 nm | AID 485364; note: potency is the fitted concentration of half-maximal effect; % is set by controls: 0 for no effect and ±100 for the full control effect; nearly all actives have a fitted effect of over 60% in size
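Kinetic colorimetric format: TGR-catalysed, NADPH-driven DTNB reduction monitored via TNB absorbance. Enzyme dispensed at 20 nM; compound exposure 15 min at room temperature before reaction start.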
Shiga toxin inh: Shiga toxin inhibition | Vero cells, Shiga toxin protein synthesis inhibition reporter | inhibition, % at 38.7 µM | hit rate 9.2% among 290,000 | AID 2315; in the data active = inhibition mostly above about 28%, no sharp cut-off; inactive = mostly below about 43%; note: 0% is about no effect
* marks the source's active call; other numbers are inactive results; i = inactive; ? = inconclusive; / = not tested or not shown; + = active, no number; [ ] = remark or other dose. Unless noted, calls come from the whole dose curve; as a rule, active = well fitted curve in the direction sought with a large enough effect; inconclusive = small, poorly fitted or top-dose-only effect, or another doubt; inactive = no such curve, though single readings can be large; an effect the other way counts as inactive or inconclusive.

SMILES	NS1 function inh	Pf growth 48h	Pf growth 96h	CHX counter	Sm TGR block	Shiga toxin inh
CN(C)/C=N/c1nc(-c2ccc3c(c2)OCO3)cs1	4.4%	i	403.6%	53.0*	8.2%	178.3*
CCOC(=O)C1=C(Cc2ccc(OC)cc2)C(=O)c2ccccc2C1=O	-91.4%	4.65µM*	/	26.8*	14.1µM*	23.3
S=C(NCCCN1CCOCC1)Nc1ccc(Cl)c(Cl)c1	11.0%	-11.0%	16.5µM*	-3.0	?	-11.1
O=C(Cc1cccs1)Nc1ccc(Cl)c(S(=O)(=O)N2CCOCC2)c1	/	10.4µM*	?	/	0.6%	/
NS(=O)(=O)c1ccc(Nc2nc(-c3ccc4ccccc4c3)cs2)cc1	8.1%	2.2%	/	8.8	1.2%	-5.3
Cc1ccc(Cl)cc1N1CCN(C(=O)c2cc3c(=O)[nH]c4ccccc4c3n2C)CC1	12.8%	?	9.28µM*	-2.4	5.8%	14.2
CC(=O)Nc1ccc(N2Cc3ccccc3C2)cc1	?	64.7%	?	10.3	12.6µM*	13.4
Fc1ccccc1-c1nc(N2CCN(c3cccc(Cl)c3)CC2)c2ccccc2n1	/	/	/	/	-9.4%	/
Cn1c(=O)c2c(ncn2CCN(CCO)Cc2ccccc2)n(C)c1=O	10.1%	6.6%	7.38µM*	6.0	44.7µM*	-29.4
Cc1ccc2cc(CN(CCN3CCCC3)C(=O)Nc3ccc(F)cc3)c(=O)[nH]c2c1C	?	13.1µM*	-11.4%	-4.4	-22.6%	-9.4
Cc1nn(C2CCS(=O)(=O)C2)c(C)c1CN(C)C(=O)c1ccc(Cl)cc1 (stereo unspecified)	/	11.7%	18.8%	/	5.3%	/
O=C(Nc1nccs1)C(Cl)(Cl)Cl	-24.2%	0.0%	-17.2%	-2.0	-4.7%	17.8
Cc1cccc(S(=O)(=O)c2c(C)cc(C)nc2Cl)c1	/	-12.9%	-11.7%	11.0	7.6%	-11.6
CC(=O)NCC(=O)OCC(=O)c1ccc(C)c(C)c1	1.1%	13.5%	26.6%	2.1	2.6%	19.0
CN(C)S(=O)(=O)c1ccc(NC(=O)c2cc3ccccc3o2)cc1	-11.0%	-11.7%	13.1µM*	20.5*	5.2%	130.2*
O=C(NCCS(=O)(=O)N1CCN(c2ccc(F)cc2)CC1)c1cccc(C(F)(F)F)c1	/	/	/	/	7.3%	/
COc1ccc(NC(=O)c2cc(S(=O)(=O)N3CCCCC3)cn2C)cc1Cl	/	/	/	/	0.0%	/
COc1ccc(NC(=O)Cn2c(SCc3cccc(Cl)c3)nc3ccncc32)c(OC)c1OC	/	/	/	/	-3.9%	/
Nc1cc(-c2cccc(Br)c2)nn1Cc1ccccc1	?	34.9%	15.3%	9.7	-1.5%	0.0
Cc1onc(-c2ccccc2Cl)c1C(=O)O/N=C(\N)c1ccccc1	-20.9%	?	16.9%	23.1*	?	19.0
Cc1ccc(C(C)C)c(OCC(=O)NNC(=O)CC2OC(=O)c3ccccc32)c1 (stereo unspecified)	/	-7.9%	6.0%	/	20.4%	/
CC(C)Oc1ccc(C(=O)/C(=C\c2cccs2)c2nc3ccccc3o2)cc1	21.2%	?	?	37.7*	4.1%	+
COc1cccc(C(=O)Nc2ccc(S(=O)(=O)Nc3nccc(C)n3)cc2)c1	0.5%	13.0%	3.3%	-1.6	16.5%	-6.9
C=CCSc1nnc2c(n1)[nH]c1c(C)cccc12	-44.5%	/	11.7µM*	40.0*	-4.7%[11.4 µM]	59.9*
O=c1cc(CNc2ccc(Br)cc2)nc2sccn12	0.2%	46.6%	22.1%	28.1*	3.0%	56.1*
SMILES	NS1 function inh	Pf growth 48h	Pf growth 96h	CHX counter	Sm TGR block	Shiga toxin inh
O=C(CCN1CCOCC1)c1ccc2c(c1)OCCO2	-30.6%	-7.6%	15.7%	1.1	1.58µM*	13.8
O=C1C(Cl)=C(N2CCOCC2)C(=O)N1c1ccccc1Cl	5.3%	-3.0%	5.4%	-2.7	-23.3%	-8.5
O=C(N/N=C/c1ccc(Cl)cc1)C(=O)N1CCCCCC1	1.1%	101.4%	-7.5%	6.2	10.5%	3.1
CCOc1ccc(-c2cc(C(=O)NCc3ccc(OC)cc3)c3c(-c4ccc(F)cc4)[nH]nc3n2)cc1	/	/	/	/	7.1%	/
NC(=O)CC(NC(=O)c1cccc(Br)c1)c1ccc(N2CCN(c3ccc(F)cc3)CC2)c([N+](=O)[O-])c1 (stereo unspecified)	20.8%	16.1%	?	-0.5	-2.6%	-5.4
CSc1ccccc1NC(=O)c1ccc([N+](=O)[O-])cc1	/	?	40.3%	5.2	-0.9%	18.0
CCC(NC(=O)c1cc(COc2ccc(F)cc2Cl)on1)c1ccncc1 (stereo unspecified)	-28.2%	-0.5%	-6.3%	6.4*	-28.5%	-0.6
COC(=O)c1ccc(C(C2C(=O)CC(C)(C)CC2=O)C2C(=O)CC(C)(C)CC2=O)cc1	13.2%	?	?	1.2	?	-5.1
Cc1ccc(-n2cc(CN3CCNC(=O)CC3)c(-c3cccc(C)c3)n2)cc1	-6.7%	?	-20.9%	7.4	-3.5%	27.4
